# In the supplement of paper PMC4022240:
# ± gives the standard deviation.
# T1: HaloTag-ATRX ADD domain (163-292)
# T1 chain: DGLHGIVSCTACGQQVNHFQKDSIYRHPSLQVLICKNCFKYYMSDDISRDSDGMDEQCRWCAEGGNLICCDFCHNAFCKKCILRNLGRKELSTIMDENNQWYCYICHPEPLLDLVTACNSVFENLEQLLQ
# How the values were obtained:
# Assay in all cases: peptide microarray binding signal (635 nm), min-max normalized on array (fraction of array maximum); higher = stronger binding
# [1] = molecular target: T1, HaloTag-ATRX ADD domain (163-292)
# Procedure, shortened: (§1)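 Binding signal is the mean intensity of triplicate spots, min-max scaled within each library. Histone 13-mer peptide–cellulose conjugates were spotted in triplicate on nitrocellulose with a Cy3 tracer and blocked overnight at 4°C. Probing lasted 1 h at 4°C, either with biotin-labelled HaloTag reader fusions (10 nM to 1 μM) and streptavidin-Alexa Fluor 647 or with rabbit histone antibodies (1:10,000 to 1:2,000) and anti-rabbit Alexa 647. An Axon GenePix 4000B read signal at 635 nm and misprints at 532 nm.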
# [2] = molecular target: HaloTag-ING2 PHD (mouse Ing2 200-280)
# Procedure, shortened: as §1
# [3] = molecular target: anti-H3K4me3 antibody ab8580
# Procedure, shortened: as §1
# [4] = molecular target: anti-H3K9me3 antibody ab8898
# Procedure, shortened: as §1
# [5] = peptide region: H3 112-124, peptide modifications: H3K115me1 H3R116cit, binder concentration: 1:2,000 dilution
# [6] = peptide region: H3 112-124, peptide modifications: H3K115me1 H3R116cit, binder concentration: 1:10,000 dilution
# [7] = peptide region: H3 112-124, peptide modifications: H3K115me1, binder concentration: 1:2,000 dilution
# [8] = peptide region: H3 112-124, peptide modifications: H3K115me1, binder concentration: 1:10,000 dilution
# [9] = peptide region: H3 112-124, peptide modifications: H3K115ac H3R116me2a, binder concentration: 1:2,000 dilution
# [10] = peptide region: H3 112-124, peptide modifications: H3K115ac H3R116me2a, binder concentration: 1:10,000 dilution
# [11] = peptide region: H3 73-85, peptide modifications: H3K79me3, binder concentration: 1:2,000 dilution
# [12] = peptide region: H3 73-85, peptide modifications: H3K79me3, binder concentration: 1:10,000 dilution
# [13] = peptide region: H3 112-124, peptide modifications: H3K115ac H3K122me3, binder concentration: 1:2,000 dilution
# [14] = peptide region: H3 112-124, peptide modifications: H3K115ac H3K122me3, binder concentration: 1:10,000 dilution
binder,measurement,setting,value
IHAKRVTIMPKDI [H3 112-124 I H A Kme Rcit V T I M P K D I],peptide microarray binding signal,"[1]; peptide region: H3 112-124, peptide modifications: H3K115me1 H3R116cit, binder concentration: 50 nM",0.00947 ± 0.0002
same,peptide microarray binding signal,"[1]; peptide region: H3 112-124, peptide modifications: H3K115me1 H3R116cit, binder concentration: 500 nM",0.0238 ± 0.00041
same,peptide microarray binding signal,"[2]; peptide region: H3 112-124, peptide modifications: H3K115me1 H3R116cit, binder concentration: 10 nM",0.0192 ± 0.00041
same,peptide microarray binding signal,"[2]; peptide region: H3 112-124, peptide modifications: H3K115me1 H3R116cit, binder concentration: 100 nM",0.037 ± 0.0012
same,peptide microarray binding signal,[3]; [5],0.00225 ± 5.2e-05
same,peptide microarray binding signal,[3]; [6],0.00434 ± 0.00036
same,peptide microarray binding signal,[4]; [5],0.00249 ± 6.3e-05
same,peptide microarray binding signal,[4]; [6],0.00248 ± 5.9e-05
IHAKRVTIMPKDI [H3 112-124 I H A Kme R V T I M P K D I],peptide microarray binding signal,"[1]; peptide region: H3 112-124, peptide modifications: H3K115me1, binder concentration: 50 nM",0.00774 ± 0.00015
same,peptide microarray binding signal,"[1]; peptide region: H3 112-124, peptide modifications: H3K115me1, binder concentration: 500 nM",0.0198 ± 0.0023
same,peptide microarray binding signal,"[2]; peptide region: H3 112-124, peptide modifications: H3K115me1, binder concentration: 10 nM",0.00668 ± 0.00016
same,peptide microarray binding signal,"[2]; peptide region: H3 112-124, peptide modifications: H3K115me1, binder concentration: 100 nM",0.0314 ± 0.0099
same,peptide microarray binding signal,[3]; [7],0.00168 ± 0.00023
same,peptide microarray binding signal,[3]; [8],0.001997 ± 1.8e-05
same,peptide microarray binding signal,[4]; [7],0.0034 ± 0.00038
same,peptide microarray binding signal,[4]; [8],0.00236 ± 0.00015
IHAKRVTIMPKDI [H3 112-124 I H A Kac Rme2a V T I M P K D I],peptide microarray binding signal,"[1]; peptide region: H3 112-124, peptide modifications: H3K115ac H3R116me2a, binder concentration: 50 nM",0.00787 ± 0.00018
same,peptide microarray binding signal,"[1]; peptide region: H3 112-124, peptide modifications: H3K115ac H3R116me2a, binder concentration: 500 nM",0.0159 ± 0.00051
same,peptide microarray binding signal,"[2]; peptide region: H3 112-124, peptide modifications: H3K115ac H3R116me2a, binder concentration: 10 nM",0.0239 ± 0.00027
same,peptide microarray binding signal,"[2]; peptide region: H3 112-124, peptide modifications: H3K115ac H3R116me2a, binder concentration: 100 nM",0.0365 ± 0.0046
same,peptide microarray binding signal,[3]; [9],0.00423 ± 0.00017
same,peptide microarray binding signal,[3]; [10],0.00394 ± 0.00014
same,peptide microarray binding signal,[4]; [9],0.00278 ± 0.00019
same,peptide microarray binding signal,[4]; [10],0.00306 ± 0.0002
EIAQDFKTDLRFQ [H3 73-85 E I A Q D F Kme3 T D L R F Q],peptide microarray binding signal,"[1]; peptide region: H3 73-85, peptide modifications: H3K79me3, binder concentration: 50 nM",0.0032 ± 3.5e-05
same,peptide microarray binding signal,"[1]; peptide region: H3 73-85, peptide modifications: H3K79me3, binder concentration: 500 nM",0.0059 ± 0.0008
same,peptide microarray binding signal,"[2]; peptide region: H3 73-85, peptide modifications: H3K79me3, binder concentration: 10 nM",0.00483 ± 8.8e-05
same,peptide microarray binding signal,"[2]; peptide region: H3 73-85, peptide modifications: H3K79me3, binder concentration: 100 nM",0.00723 ± 0.00027
same,peptide microarray binding signal,[3]; [11],0.00851 ± 0.00073
same,peptide microarray binding signal,[3]; [12],0.0112 ± 0.0053
same,peptide microarray binding signal,[4]; [11],0.227 ± 0.017
same,peptide microarray binding signal,[4]; [12],0.201 ± 0.042
IHAKRVTIMPKDI [H3 112-124 I H A Kac R V T I M P Kme3 D I],peptide microarray binding signal,"[1]; peptide region: H3 112-124, peptide modifications: H3K115ac H3K122me3, binder concentration: 50 nM",0.0118 ± 0.00049
same,peptide microarray binding signal,"[1]; peptide region: H3 112-124, peptide modifications: H3K115ac H3K122me3, binder concentration: 500 nM",0.027 ± 0.0019
same,peptide microarray binding signal,"[2]; peptide region: H3 112-124, peptide modifications: H3K115ac H3K122me3, binder concentration: 10 nM",0.04 ± 0.0046
same,peptide microarray binding signal,"[2]; peptide region: H3 112-124, peptide modifications: H3K115ac H3K122me3, binder concentration: 100 nM",0.0592 ± 0.018
same,peptide microarray binding signal,[3]; [13],0.00634 ± 0.00027
same,peptide microarray binding signal,[3]; [14],0.00679 ± 0.00065
same,peptide microarray binding signal,[4]; [13],0.0228 ± 0.0018
same,peptide microarray binding signal,[4]; [14],0.0104 ± 0.00089
